Assay in all cases: DAPPL (digital affinity profiling via proximity ligation, sequencing); 10 mM Tris-HCl pH 7.5, 50 mM NaCl, 1 mM DTT, 4% glycerol, room temperature, 30 min; GST-TFs on glutathione beads, 16-mer random dsDNA library, 0.1% formaldehyde crosslink after washing; high values mean tight binding
The target in assay [1] is T1, FEV (Homo sapiens, UniProt Q99581 1-238).
T1 sequence: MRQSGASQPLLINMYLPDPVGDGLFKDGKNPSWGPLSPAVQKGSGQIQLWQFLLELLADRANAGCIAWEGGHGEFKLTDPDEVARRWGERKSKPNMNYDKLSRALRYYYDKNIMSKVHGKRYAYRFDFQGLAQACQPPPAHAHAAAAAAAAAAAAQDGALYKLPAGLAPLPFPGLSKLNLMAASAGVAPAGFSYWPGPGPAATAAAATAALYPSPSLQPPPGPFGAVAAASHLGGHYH
The conditions noted are these: protein: recombinant; tags: N-terminal GST; dsDNA, one strand shown. The gist of the method: (§1)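 Binding signal is defined as a hexamer's read frequency for one factor over its frequency for the tag-only sample. To obtain reads, GST-fused human transcription factors were expressed in yeast, captured on glutathione beads, barcoded with DNA and pooled with that sample. Pools met 200 nmole of a 16-mer random double-stranded DNA library in Tris/NaCl/DTT/glycerol buffer for 30 min at room temperature before washing, 0.1% formaldehyde crosslinking, proximity ligation (BsaI/T4 ligase, 1 h, 37 °C), PCR and Illumina NextSeq500 sequencing.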

Assay [2] concerns the target ETV5 (Homo sapiens, UniProt P41161 1-510). To be noted: protein: recombinant; tags: N-terminal GST; dsDNA, one strand shown. The gist of the method: as §1
The target of assay [3] is HSF1 (Homo sapiens, UniProt Q00613 1-529). To be noted: protein: recombinant; tags: N-terminal GST; chain copies: 3; dsDNA, one strand shown. The gist of the method: as §1
Sequence of HSF1 (Q00613 whole entry): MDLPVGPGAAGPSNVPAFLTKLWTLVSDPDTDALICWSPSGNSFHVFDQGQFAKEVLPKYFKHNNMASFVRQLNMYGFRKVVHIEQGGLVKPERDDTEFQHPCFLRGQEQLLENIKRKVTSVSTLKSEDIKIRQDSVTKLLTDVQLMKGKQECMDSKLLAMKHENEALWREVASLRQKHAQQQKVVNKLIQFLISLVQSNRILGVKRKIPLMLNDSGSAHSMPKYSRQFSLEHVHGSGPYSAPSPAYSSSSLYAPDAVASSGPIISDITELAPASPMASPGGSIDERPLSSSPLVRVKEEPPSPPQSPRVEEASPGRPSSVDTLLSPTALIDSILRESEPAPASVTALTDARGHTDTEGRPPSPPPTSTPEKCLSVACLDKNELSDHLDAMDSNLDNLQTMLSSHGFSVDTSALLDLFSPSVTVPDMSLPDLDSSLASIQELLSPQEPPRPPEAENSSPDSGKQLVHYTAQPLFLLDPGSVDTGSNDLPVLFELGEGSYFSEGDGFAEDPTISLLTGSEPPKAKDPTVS
Assay [4] addresses T2, SPIC (Homo sapiens, UniProt Q8N5J4 1-248).
T2 sequence: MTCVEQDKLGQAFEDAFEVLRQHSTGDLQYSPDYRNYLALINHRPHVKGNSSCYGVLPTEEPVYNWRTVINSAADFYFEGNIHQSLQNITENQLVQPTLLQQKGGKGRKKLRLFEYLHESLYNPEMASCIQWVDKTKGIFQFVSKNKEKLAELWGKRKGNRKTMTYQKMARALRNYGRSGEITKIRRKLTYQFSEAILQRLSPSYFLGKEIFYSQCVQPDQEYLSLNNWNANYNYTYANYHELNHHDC
The conditions noted are these: protein: recombinant; tags: N-terminal GST; dsDNA, one strand shown. The procedure, abridged: as §1

The target in assay [5] is ELF4 (Homo sapiens, UniProt Q99607 1-663). To be noted: protein: recombinant; tags: N-terminal GST; dsDNA, one strand shown. The gist of the method:
as §1

Assay [6] deals with T3, ELK4 (Homo sapiens, UniProt P28324-2 1-405).
T3 sequence: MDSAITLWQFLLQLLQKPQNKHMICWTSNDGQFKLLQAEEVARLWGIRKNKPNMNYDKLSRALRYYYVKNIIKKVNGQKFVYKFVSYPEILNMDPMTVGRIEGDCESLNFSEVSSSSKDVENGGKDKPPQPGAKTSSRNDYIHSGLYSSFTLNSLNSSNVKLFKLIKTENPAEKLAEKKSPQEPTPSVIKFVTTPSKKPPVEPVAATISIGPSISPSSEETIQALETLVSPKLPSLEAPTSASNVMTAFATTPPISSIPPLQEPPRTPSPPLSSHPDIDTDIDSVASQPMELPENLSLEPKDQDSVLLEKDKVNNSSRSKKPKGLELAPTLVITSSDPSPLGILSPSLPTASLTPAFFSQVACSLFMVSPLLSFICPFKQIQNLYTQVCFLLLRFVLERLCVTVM
The conditions noted are these: protein: recombinant; tags: N-terminal GST; dsDNA, one strand shown. The gist of the method:
as §1

For assay [7], the target named is T4, ETV2 (Homo sapiens, UniProt O00321 1-342).
T4 sequence: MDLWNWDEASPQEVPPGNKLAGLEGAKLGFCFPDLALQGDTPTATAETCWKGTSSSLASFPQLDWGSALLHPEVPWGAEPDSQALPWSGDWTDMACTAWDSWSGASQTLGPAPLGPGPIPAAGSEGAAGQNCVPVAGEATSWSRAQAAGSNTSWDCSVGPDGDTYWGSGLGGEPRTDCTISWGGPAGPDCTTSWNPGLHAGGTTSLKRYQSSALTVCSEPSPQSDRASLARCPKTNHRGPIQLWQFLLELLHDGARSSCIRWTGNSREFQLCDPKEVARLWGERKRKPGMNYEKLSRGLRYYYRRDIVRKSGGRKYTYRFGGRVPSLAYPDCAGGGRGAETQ
To be noted: protein: recombinant; tags: N-terminal GST; dsDNA, one strand shown. The gist of the method:
as §1

For assay [8], the target named is T5, ELF3 (Homo sapiens, UniProt P78545 1-371).
T5 sequence: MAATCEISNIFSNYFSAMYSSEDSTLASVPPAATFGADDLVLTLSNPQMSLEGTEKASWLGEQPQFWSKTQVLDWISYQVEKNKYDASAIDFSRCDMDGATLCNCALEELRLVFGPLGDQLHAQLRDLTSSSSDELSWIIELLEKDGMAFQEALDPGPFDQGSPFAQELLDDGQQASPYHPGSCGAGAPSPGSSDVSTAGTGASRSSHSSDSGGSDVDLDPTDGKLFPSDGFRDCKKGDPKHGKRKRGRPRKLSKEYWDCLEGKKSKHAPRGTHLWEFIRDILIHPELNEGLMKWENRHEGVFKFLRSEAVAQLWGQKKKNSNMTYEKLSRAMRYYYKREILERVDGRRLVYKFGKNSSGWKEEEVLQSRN
The conditions noted are these: protein: recombinant; tags: N-terminal GST; dsDNA, one strand shown. The procedure, abridged:
as §1

Assay [9] addresses CRX (Homo sapiens, UniProt O43186 1-299). The conditions noted are these: protein: recombinant; tags: N-terminal GST; dsDNA, one strand shown. The gist of the method: as §1
For assay [10], the target named is ETV1 (Homo sapiens, UniProt P50549 1-477). The conditions noted are these: protein: recombinant; tags: N-terminal GST; dsDNA, one strand shown. The gist of the method:
as §1

The target of assay [11] is T6, ERF (Homo sapiens, UniProt P50548 1-548).
T6 sequence: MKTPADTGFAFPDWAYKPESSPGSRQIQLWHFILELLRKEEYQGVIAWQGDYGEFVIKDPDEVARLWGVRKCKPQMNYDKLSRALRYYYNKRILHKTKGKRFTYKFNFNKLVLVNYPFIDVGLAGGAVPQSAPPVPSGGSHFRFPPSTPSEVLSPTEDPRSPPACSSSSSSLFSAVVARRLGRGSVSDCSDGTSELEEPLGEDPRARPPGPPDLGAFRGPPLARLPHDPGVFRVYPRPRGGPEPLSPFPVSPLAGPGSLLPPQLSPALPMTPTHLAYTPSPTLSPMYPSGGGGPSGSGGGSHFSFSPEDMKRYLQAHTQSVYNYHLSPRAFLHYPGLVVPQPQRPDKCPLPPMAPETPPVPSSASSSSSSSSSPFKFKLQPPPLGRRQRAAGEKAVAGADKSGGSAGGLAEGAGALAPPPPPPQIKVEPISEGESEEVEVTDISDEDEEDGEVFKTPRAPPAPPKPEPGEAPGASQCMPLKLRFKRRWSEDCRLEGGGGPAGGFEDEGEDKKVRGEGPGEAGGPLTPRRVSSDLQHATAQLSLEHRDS
To be noted: protein: recombinant; tags: N-terminal GST; dsDNA, one strand shown. The gist of the method: as §1

In assay [12] the target is T7, ETV3L (Homo sapiens, UniProt Q6ZN32 1-361).
T7 sequence: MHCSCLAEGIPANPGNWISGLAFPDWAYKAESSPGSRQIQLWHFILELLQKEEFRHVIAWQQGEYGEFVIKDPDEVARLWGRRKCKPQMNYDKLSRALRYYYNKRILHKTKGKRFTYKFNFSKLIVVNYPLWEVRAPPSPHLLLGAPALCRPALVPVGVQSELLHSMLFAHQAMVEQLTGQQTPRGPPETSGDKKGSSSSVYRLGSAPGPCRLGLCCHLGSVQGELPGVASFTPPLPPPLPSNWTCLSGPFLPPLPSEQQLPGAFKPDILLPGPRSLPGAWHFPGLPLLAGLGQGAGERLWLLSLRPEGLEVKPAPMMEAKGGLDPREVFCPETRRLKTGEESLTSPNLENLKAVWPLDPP
To be noted: protein: recombinant; tags: N-terminal GST; dsDNA, one strand shown. The procedure, abridged: as §1

Assay [13] addresses T8, ETS2 (Homo sapiens, UniProt P15036 1-469).
T8 sequence: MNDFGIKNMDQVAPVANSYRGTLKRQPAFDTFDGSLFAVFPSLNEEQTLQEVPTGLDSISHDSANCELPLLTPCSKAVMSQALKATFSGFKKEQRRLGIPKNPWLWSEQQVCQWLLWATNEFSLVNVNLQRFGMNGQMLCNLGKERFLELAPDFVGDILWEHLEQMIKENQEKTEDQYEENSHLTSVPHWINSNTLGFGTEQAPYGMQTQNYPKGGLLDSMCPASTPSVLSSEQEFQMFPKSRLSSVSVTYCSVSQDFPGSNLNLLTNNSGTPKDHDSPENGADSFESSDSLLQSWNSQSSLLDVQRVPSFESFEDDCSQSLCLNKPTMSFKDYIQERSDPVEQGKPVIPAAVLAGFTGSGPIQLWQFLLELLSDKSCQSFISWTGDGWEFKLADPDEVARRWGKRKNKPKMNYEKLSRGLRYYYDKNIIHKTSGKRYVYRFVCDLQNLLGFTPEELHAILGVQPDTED
To be noted: protein: recombinant; tags: N-terminal GST; dsDNA, one strand shown. The procedure, abridged: as §1

Assay [14] addresses T9, SPDEF (Homo sapiens, UniProt O95238 1-335).
T9 sequence: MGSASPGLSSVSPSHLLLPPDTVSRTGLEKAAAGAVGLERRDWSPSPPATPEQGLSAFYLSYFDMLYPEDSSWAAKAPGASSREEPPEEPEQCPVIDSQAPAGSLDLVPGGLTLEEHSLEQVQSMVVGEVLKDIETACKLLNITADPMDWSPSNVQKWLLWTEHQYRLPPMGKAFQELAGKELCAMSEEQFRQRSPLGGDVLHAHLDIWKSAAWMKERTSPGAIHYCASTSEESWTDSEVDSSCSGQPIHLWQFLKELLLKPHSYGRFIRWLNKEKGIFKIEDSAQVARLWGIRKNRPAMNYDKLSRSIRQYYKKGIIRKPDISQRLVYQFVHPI
The conditions noted are these: protein: recombinant; tags: N-terminal GST; dsDNA, one strand shown. The gist of the method: as §1

Assay [15] concerns the target T10, ETV7 (Homo sapiens, UniProt Q9Y603 1-341).
T10 sequence: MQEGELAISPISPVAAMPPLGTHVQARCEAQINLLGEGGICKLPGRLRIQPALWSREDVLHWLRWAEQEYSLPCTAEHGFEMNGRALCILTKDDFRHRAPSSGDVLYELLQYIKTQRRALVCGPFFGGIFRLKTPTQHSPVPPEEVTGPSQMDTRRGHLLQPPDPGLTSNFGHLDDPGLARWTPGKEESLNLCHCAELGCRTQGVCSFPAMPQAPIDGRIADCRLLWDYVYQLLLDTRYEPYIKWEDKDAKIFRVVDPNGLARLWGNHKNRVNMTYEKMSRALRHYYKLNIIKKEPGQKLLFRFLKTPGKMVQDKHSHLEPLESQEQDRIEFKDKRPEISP
To be noted: protein: recombinant; tags: N-terminal GST; dsDNA, one strand shown. The procedure, abridged:
as §1

Assay [16] concerns the target T11, ELF5 (Homo sapiens, UniProt Q9UKW6-2 1-255).
T11 sequence: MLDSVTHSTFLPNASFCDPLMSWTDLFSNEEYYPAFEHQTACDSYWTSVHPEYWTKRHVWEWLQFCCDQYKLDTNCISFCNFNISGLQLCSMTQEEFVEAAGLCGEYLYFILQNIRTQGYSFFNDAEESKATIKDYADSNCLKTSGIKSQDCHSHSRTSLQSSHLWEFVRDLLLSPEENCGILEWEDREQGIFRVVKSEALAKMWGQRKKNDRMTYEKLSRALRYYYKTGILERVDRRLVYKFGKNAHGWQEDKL
The conditions noted are these: protein: recombinant; tags: N-terminal GST; dsDNA, one strand shown. The procedure, abridged:
as §1

The target in assay [17] is T12, ETV3 (Homo sapiens, UniProt P41162-2 1-143).
T12 sequence: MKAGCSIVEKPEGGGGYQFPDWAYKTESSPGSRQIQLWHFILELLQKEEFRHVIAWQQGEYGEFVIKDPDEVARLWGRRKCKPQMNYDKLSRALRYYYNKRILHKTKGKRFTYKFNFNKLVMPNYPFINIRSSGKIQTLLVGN
To be noted: protein: recombinant; tags: N-terminal GST; dsDNA, one strand shown. The procedure, abridged: as §1

Assay [18] has as its target ETV6 (Homo sapiens, UniProt P41212 1-452). The conditions noted are these: protein: recombinant; tags: N-terminal GST; dsDNA, one strand shown. The gist of the method:
as §1

Sequence of CRX (O43186 whole entry): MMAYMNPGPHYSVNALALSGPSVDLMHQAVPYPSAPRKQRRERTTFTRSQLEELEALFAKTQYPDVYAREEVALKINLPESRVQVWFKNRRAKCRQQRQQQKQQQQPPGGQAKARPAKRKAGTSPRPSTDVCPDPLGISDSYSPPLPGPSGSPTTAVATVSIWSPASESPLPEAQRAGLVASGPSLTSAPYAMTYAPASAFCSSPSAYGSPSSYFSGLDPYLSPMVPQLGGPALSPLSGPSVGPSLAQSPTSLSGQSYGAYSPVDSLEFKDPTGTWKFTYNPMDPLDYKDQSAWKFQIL
Sequence of ETV1 (P50549 whole entry): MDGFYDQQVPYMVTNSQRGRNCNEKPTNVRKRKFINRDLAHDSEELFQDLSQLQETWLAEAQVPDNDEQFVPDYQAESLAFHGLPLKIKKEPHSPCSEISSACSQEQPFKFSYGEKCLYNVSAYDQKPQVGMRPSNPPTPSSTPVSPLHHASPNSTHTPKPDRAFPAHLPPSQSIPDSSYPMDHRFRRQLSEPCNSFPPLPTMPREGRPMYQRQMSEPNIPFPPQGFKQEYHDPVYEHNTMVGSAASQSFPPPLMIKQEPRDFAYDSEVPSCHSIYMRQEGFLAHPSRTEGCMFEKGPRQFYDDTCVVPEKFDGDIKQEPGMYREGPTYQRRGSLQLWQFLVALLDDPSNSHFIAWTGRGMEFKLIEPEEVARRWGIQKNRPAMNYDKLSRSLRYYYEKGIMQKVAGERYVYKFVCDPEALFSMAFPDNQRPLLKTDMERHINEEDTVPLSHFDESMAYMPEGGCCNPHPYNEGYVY
Sequence of ELF4 (Q99607 whole entry): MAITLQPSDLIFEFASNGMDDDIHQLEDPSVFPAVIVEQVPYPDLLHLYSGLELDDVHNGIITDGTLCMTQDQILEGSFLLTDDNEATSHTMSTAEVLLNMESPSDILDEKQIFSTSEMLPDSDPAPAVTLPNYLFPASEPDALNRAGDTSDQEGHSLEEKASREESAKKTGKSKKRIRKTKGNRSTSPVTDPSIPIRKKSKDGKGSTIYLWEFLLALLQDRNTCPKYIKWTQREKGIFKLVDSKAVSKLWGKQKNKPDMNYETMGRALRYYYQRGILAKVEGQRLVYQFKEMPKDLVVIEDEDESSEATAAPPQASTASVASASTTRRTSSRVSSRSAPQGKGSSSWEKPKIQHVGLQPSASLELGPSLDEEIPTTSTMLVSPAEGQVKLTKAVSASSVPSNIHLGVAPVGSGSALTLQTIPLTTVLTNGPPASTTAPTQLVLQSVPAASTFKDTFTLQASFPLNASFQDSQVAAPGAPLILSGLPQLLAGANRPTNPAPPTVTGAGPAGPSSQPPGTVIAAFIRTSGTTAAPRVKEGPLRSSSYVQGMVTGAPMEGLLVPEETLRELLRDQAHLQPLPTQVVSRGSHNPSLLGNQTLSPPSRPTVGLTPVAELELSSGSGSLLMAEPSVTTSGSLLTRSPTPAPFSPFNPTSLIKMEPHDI
Sequence of ETV5 (P41161 whole entry): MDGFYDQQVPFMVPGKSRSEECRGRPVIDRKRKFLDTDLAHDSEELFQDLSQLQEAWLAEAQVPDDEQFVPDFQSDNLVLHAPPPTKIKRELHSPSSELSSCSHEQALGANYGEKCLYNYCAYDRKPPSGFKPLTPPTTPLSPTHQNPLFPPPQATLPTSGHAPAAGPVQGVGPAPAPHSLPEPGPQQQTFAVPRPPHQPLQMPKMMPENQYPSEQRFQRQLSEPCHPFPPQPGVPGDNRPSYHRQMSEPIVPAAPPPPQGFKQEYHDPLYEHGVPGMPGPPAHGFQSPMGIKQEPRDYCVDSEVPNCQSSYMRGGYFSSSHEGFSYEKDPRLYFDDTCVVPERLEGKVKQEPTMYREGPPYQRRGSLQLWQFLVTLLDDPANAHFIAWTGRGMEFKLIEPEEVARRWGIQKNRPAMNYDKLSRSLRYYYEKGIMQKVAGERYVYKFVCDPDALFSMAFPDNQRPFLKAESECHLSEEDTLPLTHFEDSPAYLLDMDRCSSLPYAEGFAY
Sequence of ETV6 (P41212 whole entry): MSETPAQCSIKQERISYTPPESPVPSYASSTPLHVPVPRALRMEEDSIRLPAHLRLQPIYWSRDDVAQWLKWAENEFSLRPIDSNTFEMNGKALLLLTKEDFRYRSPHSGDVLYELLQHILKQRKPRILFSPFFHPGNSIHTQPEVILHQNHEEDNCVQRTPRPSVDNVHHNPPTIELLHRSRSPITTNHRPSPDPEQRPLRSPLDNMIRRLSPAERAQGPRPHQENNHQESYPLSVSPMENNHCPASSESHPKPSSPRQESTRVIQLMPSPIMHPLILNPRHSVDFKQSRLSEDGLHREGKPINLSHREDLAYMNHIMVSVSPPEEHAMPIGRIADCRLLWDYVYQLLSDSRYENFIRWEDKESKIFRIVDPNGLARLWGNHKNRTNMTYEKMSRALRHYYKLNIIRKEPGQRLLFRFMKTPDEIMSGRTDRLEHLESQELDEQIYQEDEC

As to AAGTAA, the binding signal was 1.24 fold enrichment (6-mer frequency, TF over GST control) in [1]; 1.32 fold enrichment (6-mer frequency, TF over GST control) in assay [2]; 1.24 fold enrichment (6-mer frequency, TF over GST control) in assay [3]; 1.35 fold enrichment (6-mer frequency, TF over GST control) in assay [4]; 1.27 fold enrichment (6-mer frequency, TF over GST control) in [5]; 1.19 fold enrichment (6-mer frequency, TF over GST control) in [6]. The binding signal in assay [7] is 1.38 fold enrichment (6-mer frequency, TF over GST control); in [8], 1.42 fold enrichment (6-mer frequency, TF over GST control); in assay [9] it was 1.39 fold enrichment (6-mer frequency, TF over GST control); in [10], 1.31 fold enrichment (6-mer frequency, TF over GST control); in assay [11], 1.27 fold enrichment (6-mer frequency, TF over GST control); in assay [12] it was 1.31 fold enrichment (6-mer frequency, TF over GST control). Besides, the binding signal in assay [13] was 1.27 fold enrichment (6-mer frequency, TF over GST control); in [14], 1.23 fold enrichment (6-mer frequency, TF over GST control); in assay [15] it was 1.27 fold enrichment (6-mer frequency, TF over GST control); in [16], 1.42 fold enrichment (6-mer frequency, TF over GST control); in [17] it was 1.28 fold enrichment (6-mer frequency, TF over GST control); in assay [18], 1.45 fold enrichment (6-mer frequency, TF over GST control).

(Values after PMC7862700, “An all-to-all approach to the identification of sequence-specific readers for epigenetic DNA modifications on cytosine”.)
